# Measurements reported in the supplement of paper PMC12808144.
# Test system: Mel-DCC-11
# Test: cell viability relative to DMSO control (fraction of DMSO control); higher = less cytotoxic, active = 0.5 or less
# Conditions: 1 µM; 120 h
# In short: (§1)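 Patient-derived Mel-DCC-11, its resistant subline Mel-DCC-11-R (alone and with 8 µM of its selecting drug) and NHEM-hTERT immortalized melanocytes were exposed for 120 h to 315 approved anti-cancer drugs at 1 µM in duplicate. Luminescence was read with ATPlite 1step. Viability was normalised to vehicle controls and averaged over duplicates.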
row,SMILES,cell viability
1,Cl.NNc1nncc2ccccc12 [Hydralazine hydrochloride],1.17 (inactive)
2,Nc1c2ccccc2nc2ccccc12 [Aminacrine],1.43 (inactive)
3,CC(=O)c1c(C)c2cnc(Nc3ccc(N4CCNCC4)cn3)nc2n(C2CCCC2)c1=O [Palbociclib],0.763 (inactive)
4,C[C@@H](Oc1cc(-c2cnn(C3CCNCC3)c2)cnc1N)c1c(Cl)ccc(F)c1Cl [Crizotinib],1.06 (inactive)
5,CCc1ccc(CCOc2ccc(CC3SC(=O)NC3=O)cc2)nc1.Cl (stereo unspecified) [Pioglitazone hydrochloride],0.8 (inactive)
6,O=C(/C=C\n1cnc(-c2cc(C(F)(F)F)cc(C(F)(F)F)c2)n1)NNc1cnccn1 [Selinexor],0.445 (active)
7,Nc1nc(=O)c2c(CCc3ccc(C(=O)N[C@@H](CCC(=O)O)C(=O)O)cc3)c[nH]c2[nH]1 [Pemetrexed acid],0.933 (inactive)
8,O=NN(CCCl)C(=O)NCCCl [Carmustine],1.16 (inactive)
9,COc1ccc(-c2cc(=S)ss2)cc1 [Anethole trithione],1.28 (inactive)
10,CCCCCCCCCCCCCCCCCCOCC(O)CO (stereo unspecified) [Batyl alcohol],0.948 (inactive)

# Test system: NHEM-hTERT
# Test: as above
# Conditions: 1 µM; 120 h
# In short: as §1
row,SMILES,cell viability
1,CNNCc1ccc(C(=O)NC(C)C)cc1.Cl [Procarbazine hydrochloride],1.13 (inactive)
2,CC1(C)CCC(CN2CCN(c3ccc(C(=O)NS(=O)(=O)c4ccc(NCC5CCOCC5)c([N+](=O)[O-])c4)c(Oc4cnc5[nH]ccc5c4)c3)CC2)=C(c2ccc(Cl)cc2)C1,0.502 (inactive)
3,CC1=C(/C=C/C(C)=C/C=C/C(C)=C/C=C/C=C(C)/C=C/C=C(C)/C=C/C2=C(C)CCCC2(C)C)C(C)(C)CCC1 [Beta-Carotene],0.916 (inactive)
4,CC(C)(O)CNc1nc(Nc2ccnc(C(F)(F)F)c2)nc(-c2cccc(C(F)(F)F)n2)n1 [Enasidenib],1.09 (inactive)
5,COc1ccc2[nH]cc(CCNC(C)=O)c2c1 [Melatonine],0.936 (inactive)
6,Nc1nc(F)nc2c1ncn2[C@@H]1O[C@H](CO)[C@@H](O)[C@@H]1O [Fludarabine],0.934 (inactive)
7,CCN1CCN(Cc2ccc(Nc3ncc(F)c(-c4cc(F)c5nc(C)n(C(C)C)c5c4)n3)nc2)CC1.CS(=O)(=O)O [abemaciclib mesylate],0.896 (inactive)
8,CC(C)Cn1cnc2c(N)nc3ccccc3c21 [Imiquimod],1.31 (inactive)
9,C=C[C@H]1[C@@H](O[C@@H]2O[C@H](CO)[C@@H](O)[C@H](O)[C@H]2O)OC=C2C(=O)OCC[C@]21O [Swertiamarin],0.942 (inactive)
10,COc1cccc2c1C(=O)c1c(O)c3c(c(O)c1C2=O)C[C@@](O)(C(=O)CO)C[C@@H]3O[C@H]1C[C@H](N)[C@H](O[C@H]2CCCCO2)[C@H](C)O1 [Pirarubicin],0.839 (inactive)
11,CC(C)[C@H](NC(=O)[C@H](CC(=O)O)NC(=O)[C@H](CCCCN)NC(=O)[C@@H](N)CCCNC(=N)N)C(=O)N[C@@H](Cc1ccc(O)cc1)C(=O)O [Thymopentin],1.01 (inactive)
12,Cc1ccc(NC(=O)C2(c3ccc4c(c3)OC(F)(F)O4)CC2)nc1-c1cccc(C(=O)O)c1 [Lumacaftor],0.997 (inactive)
13,CS(=O)(=O)OCCCCOS(C)(=O)=O [Busulfan],1.14 (inactive)
14,O=C([O-])CCCc1ccccc1.[Na+] [Sodium Phenylbutyrate],1.1 (inactive)
15,COc1ccc2cc3[n+](cc2c1OC)CCc1cc2c(cc1-3)OCO2 [Berberine],1.1 (inactive)
16,COc1cc2ncnc(Nc3ccc(F)c(Cl)c3)c2cc1OCCCN1CCOCC1 [Gefitinib],0.905 (inactive)
17,C/C=C1/NC(=O)[C@H]2CSSCC/C=C/[C@H](CC(=O)N[C@H](C(C)C)C(=O)N2)OC(=O)[C@H](C(C)C)NC1=O [Romidepsin],0.0685 (active)
18,Cc1c(C(=O)Nc2ccc(N3C[C@@H](C)O[C@@H](C)C3)nc2)cccc1-c1ccc(OC(F)(F)F)cc1 [Sonidegib],1.04 (inactive)

row,SMILES,cell viability
1,C[C@@H]1C[C@H]2[C@@H]3CCC4=CC(=O)C=C[C@]4(C)[C@@]3(F)[C@@H](O)C[C@]2(C)[C@@]1(O)C(=O)COP(=O)([O-])[O-].[Na+].[Na+] [Dexamethasone Sodium Phosphate],1.2 (inactive)
2,Cc1ccc(NC(=O)c2ccc(CN3CCN(C)CC3)cc2)cc1Nc1nccc(-c2cccnc2)n1 [Imatinib],1.24 (inactive)
3,CC(C)(S)[C@@H](N)C(=O)O [Artamine],1.08 (inactive)
4,CCS(=O)(=O)N1CC(CC#N)(n2cc(-c3ncnc4[nH]ccc34)cn2)C1 [Baricitinib],1.07 (inactive)
5,CCc1cc2c(cc1N1CCC(N3CCOCC3)CC1)C(C)(C)c1[nH]c3cc(C#N)ccc3c1C2=O [Alectinib],0.977 (inactive)
6,CS(=O)(=O)O.Cc1ccc(NC(=O)c2ccc(CN3CCN(C)CC3)cc2)cc1Nc1nccc(-c2cccnc2)n1 [Imatinib Mesylate],0.965 (inactive)
7,COC(=O)N[C@H](C(=O)N1CC2(CC2)C[C@H]1c1ncc(-c2ccc3c(c2)C(F)(F)c2cc(-c4ccc5nc([C@@H]6[C@H]7CC[C@H](C7)N6C(=O)[C@@H](NC(=O)OC)C(C)C)[nH]c5c4)ccc2-3)[nH]1)C(C)C [Ledipasvir],1.26 (inactive)
8,CC(C)C[C@H](NC(=O)[C@@H](O)[C@H](N)Cc1ccccc1)C(=O)O [Ubenimex],0.944 (inactive)
9,Cl.NNc1nncc2ccccc12 [Hydralazine hydrochloride],1.12 (inactive)
10,Nc1c2ccccc2nc2ccccc12 [Aminacrine],0.915 (inactive)
11,CC(=O)c1c(C)c2cnc(Nc3ccc(N4CCNCC4)cn3)nc2n(C2CCCC2)c1=O [Palbociclib],0.993 (inactive)
12,C[C@@H](Oc1cc(-c2cnn(C3CCNCC3)c2)cnc1N)c1c(Cl)ccc(F)c1Cl [Crizotinib],0.986 (inactive)
13,CCc1ccc(CCOc2ccc(CC3SC(=O)NC3=O)cc2)nc1.Cl (stereo unspecified) [Pioglitazone hydrochloride],1.09 (inactive)
14,O=C(/C=C\n1cnc(-c2cc(C(F)(F)F)cc(C(F)(F)F)c2)n1)NNc1cnccn1 [Selinexor],0.73 (inactive)
15,Nc1nc(=O)c2c(CCc3ccc(C(=O)N[C@@H](CCC(=O)O)C(=O)O)cc3)c[nH]c2[nH]1 [Pemetrexed acid],1.19 (inactive)
16,O=NN(CCCl)C(=O)NCCCl [Carmustine],0.992 (inactive)
17,COc1ccc(-c2cc(=S)ss2)cc1 [Anethole trithione],1.05 (inactive)
18,CCCCCCCCCCCCCCCCCCOCC(O)CO (stereo unspecified) [Batyl alcohol],1.07 (inactive)
